Laboratory results taken from the supplement of paper PMC8728848.
This excerpt belongs to a sample that is enriched for the strongest signals.

Assays:
Assay in all cases: glycan array binding signal (z-score within array); higher = stronger binding
Settings in all cases: glycan notation: IUPAC condensed, linker removed
Fuc(a1-2)Gal(b1-3)GalNAc = biological target: Fuc(a1-2)Gal(b1-3)GalNAc
In short: (§1)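 Columns mapping to the same glycan were averaged after glycan names were converted to IUPAC-condensed notation. The data come from 3228 arrays in the Consortium for Functional Glycomics database, limited to those with an available protein sequence. Binding is reported as a within-array Z-score averaged across arrays of one protein sequence and across linkers.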

Fuc(a1-2)Gal(b1-3)GlcNAc = biological target: Fuc(a1-2)Gal(b1-3)GlcNAc
In short: as §1

[1] = biological target: Fuc(a1-2)Gal(b1-3)GlcNAc(b1-2)Man(a1-3)[Fuc(a1-2)Gal(b1-3)GlcNAc(b1-2)Man(a1-6)]Man(b1-4)GlcNAc(b1-4)GlcNAc
In short: as §1

[2] = biological target: Fuc(a1-2)Gal(b1-3)GlcNAc(b1-3)GalNAc
In short: as §1

[3] = biological target: Fuc(a1-2)Gal(b1-3)GlcNAc(b1-3)[Neu5Ac(a2-6)Gal(b1-4)GlcNAc(b1-6)]Gal(b1-4)Glc
In short: as §1

[4] = biological target: Fuc(a1-2)Gal(b1-4)GlcNAc(b1-2)Man
In short: as §1

[5] = biological target: Fuc(a1-2)Gal(b1-4)GlcNAc6S
In short: as §1

Fuc(a1-2)Gal6S(b1-4)Glc = biological target: Fuc(a1-2)Gal6S(b1-4)Glc
In short: as §1

[6] = biological target: Fuc(a1-2)[Gal(a1-3)]Gal(b1-4)GlcNAc(b1-2)Man(a1-3)[Fuc(a1-2)[Gal(a1-3)]Gal(b1-4)GlcNAc(b1-2)Man(a1-6)]Man(b1-4)GlcNAc(b1-4)[Fuc(a1-6)]GlcNAc
In short: as §1

[7] = biological target: Fuc(a1-2)[GalNAc(a1-3)]Gal(b1-3)GlcNAc(b1-2)Man(a1-3)[Fuc(a1-2)[GalNAc(a1-3)]Gal(b1-3)GlcNAc(b1-2)Man(a1-6)]Man(b1-4)GlcNAc(b1-4)[Fuc(a1-6)]GlcNAc
In short: as §1

[8] = biological target: Fuc(a1-2)[GalNAc(a1-3)]Gal(b1-3)GlcNAc(b1-6)GalNAc
In short: as §1

[9] = biological target: Gal(a1-3)Gal(b1-4)GlcNAc(b1-3)GalNAc
In short: as §1

[10] = biological target: Gal(b1-3)GlcNAc(b1-6)[Gal(b1-3)]GalNAc
In short: as §1

[11] = biological target: Gal(b1-3)[Fuc(a1-4)]GlcNAc
In short: as §1

[12] = biological target: Gal(b1-4)GlcNAc(b1-2)Man(a1-3)[Gal(b1-4)GlcNAc(b1-2)Man(a1-6)][Gal(b1-4)GlcNAc(b1-4)]Man(b1-4)GlcNAc(b1-4)[Fuc(a1-6)]GlcNAc
In short: as §1

[13] = biological target: Gal(b1-4)GlcNAc(b1-2)Man(a1-6)Man(b1-4)GlcNAc(b1-4)GlcNAc
In short: as §1

Gal3S(b1-3)GalNAc = biological target: Gal3S(b1-3)GalNAc
In short: as §1

[14] = biological target: Gal3S(b1-3)[Fuc(a1-4)]GlcNAc
In short: as §1

Gal6S(b1-4)Glc = biological target: Gal6S(b1-4)Glc
In short: as §1

[15] = biological target: GalNAc(b1-4)GlcNAc(b1-2)Man
In short: as §1

GalNAc(b1-6)GalNAc = biological target: GalNAc(b1-6)GalNAc
In short: as §1

[16] = biological target: GalNAc3S(b1-4)[Fuc(a1-3)]GlcNAc
In short: as §1

GalNAc6S(b1-4)GlcNAc = biological target: GalNAc6S(b1-4)GlcNAc
In short: as §1

[17] = biological target: GlcNAc(a1-3)Gal(b1-4)GlcNAc
In short: as §1

[18] = biological target: GlcNAc(a1-4)Gal(b1-3)GlcNAc
In short: as §1

[19] = biological target: GlcNAc(a1-4)Gal(b1-4)GlcNAc(b1-3)Gal(b1-4)GlcNAc(b1-3)Gal(b1-4)GlcNAc
In short: as §1

[20] = biological target: GlcNAc(b1-2)Man(a1-3)[GlcNAc(b1-2)Man(a1-6)]Man(b1-4)GlcNAc(b1-4)[Fuc(a1-6)]GlcNAc
In short: as §1

[21] = biological target: GlcNAc(b1-2)Man(a1-3)[GlcNAc(b1-4)][GlcNAc(b1-2)Man(a1-6)]Man(b1-4)GlcNAc(b1-4)GlcNAc
In short: as §1

[22] = biological target: GlcNAc(b1-2)Man(a1-3)[GlcNAc(b1-4)][GlcNAc(b1-2)Man(a1-6)]Man(b1-4)GlcNAc(b1-4)[Fuc(a1-6)]GlcNAc
In short: as §1

[23] = biological target: GlcNAc(b1-4)GlcNAc(b1-4)GlcNAc
In short: as §1

[24] = biological target: GlcNAc(b1-4)GlcNAc(b1-4)GlcNAc(b1-4)GlcNAc(b1-4)GlcNAc(b1-4)GlcNAc
In short: as §1

[25] = biological target: Man(a1-2)Man(a1-3)[Man(a1-6)]Man(a1-6)[Man(a1-2)Man(a1-3)]Man(b1-4)GlcNAc(b1-4)GlcNAc
In short: as §1

[26] = biological target: Man(a1-2)Man(a1-6)[Man(a1-3)]Man(a1-6)[Man(a1-2)Man(a1-2)Man(a1-3)]Man
In short: as §1

MurNAc(b1-4)GlcNAc = biological target: MurNAc(b1-4)GlcNAc
In short: as §1

Neu5Ac(a2-6)Gal = biological target: Neu5Ac(a2-6)Gal
In short: as §1

[27] = biological target: Neu5Ac(a2-6)Gal(b1-4)GlcNAc(b1-2)Man(a1-3)[GlcNAc(b1-2)Man(a1-6)]Man(b1-4)GlcNAc(b1-4)GlcNAc
In short: as §1

[28] = biological target: Neu5Ac(a2-6)Gal(b1-4)GlcNAc(b1-3)Gal(b1-4)GlcNAc(b1-3)[Neu5Ac(a2-6)Gal(b1-4)GlcNAc(b1-3)Gal(b1-4)GlcNAc(b1-6)]GalNAc
In short: as §1

[29] = biological target: Neu5Ac(a2-6)GalNAc(b1-4)GlcNAc
In short: as §1

[30] = biological target: Neu5Ac(a2-6)GlcNAc(b1-4)GlcNAc(b1-4)GlcNAc
In short: as §1

[31] = biological target: Neu5Gc(a2-3)Gal(b1-4)GlcNAc
In short: as §1

B1: NKR-PIC (Mus musculus) (protein)
chain: GTGQKPSREKCCVFIQENLNKTTDCSVNLECPQDWLLHRDKCFHVSQVSNTWEEGQADCGRKGATLLLIQDQEELRFLLDSIKEKYNSFWIGLRFTLPDMNWKWINGTTFNSDVLKITGVTENGSCASILGDKVTPESCASDNRWICQKELNHETPSNDSGT
Fuc(a1-2)Gal(b1-3)GalNAc
  glycan array binding signal (z-score): -0.288
Fuc(a1-2)Gal(b1-3)GlcNAc
  glycan array binding signal (z-score): -0.281
[1]
  glycan array binding signal (z-score): -0.138
[2]
  glycan array binding signal (z-score): -0.371
[3]
  glycan array binding signal (z-score): -0.362
[4]
  glycan array binding signal (z-score): -0.316
[5]
  glycan array binding signal (z-score): -0.32
Fuc(a1-2)Gal6S(b1-4)Glc
  glycan array binding signal (z-score): -0.317
[6]
  glycan array binding signal (z-score): -0.335
[7]
  glycan array binding signal (z-score): -0.375
[8]
  glycan array binding signal (z-score): -0.363
[9]
  glycan array binding signal (z-score): -0.361
[10]
  glycan array binding signal (z-score): -0.308
[11]
  glycan array binding signal (z-score): -0.262
[12]
  glycan array binding signal (z-score): -0.225
[13]
  glycan array binding signal (z-score): -0.334
Gal3S(b1-3)GalNAc
  glycan array binding signal (z-score): -0.25
[14]
  glycan array binding signal (z-score): -0.318
Gal6S(b1-4)Glc
  glycan array binding signal (z-score): -0.305
[15]
  glycan array binding signal (z-score): 5.67
GalNAc(b1-6)GalNAc
  glycan array binding signal (z-score): 0.458
[16]
  glycan array binding signal (z-score): -0.38
GalNAc6S(b1-4)GlcNAc
  glycan array binding signal (z-score): 4.94
[17]
  glycan array binding signal (z-score): 3.83
[18]
  glycan array binding signal (z-score): 1.3
[19]
  glycan array binding signal (z-score): 4.1
[20]
  glycan array binding signal (z-score): -0.287
[21]
  glycan array binding signal (z-score): 3.99
[22]
  glycan array binding signal (z-score): 3.73
[23]
  glycan array binding signal (z-score): 4.83
[24]
  glycan array binding signal (z-score): 4.62
[25]
  glycan array binding signal (z-score): -0.325
[26]
  glycan array binding signal (z-score): -0.367
MurNAc(b1-4)GlcNAc
  glycan array binding signal (z-score): 4.79
Neu5Ac(a2-6)Gal
  glycan array binding signal (z-score): -0.258
[27]
  glycan array binding signal (z-score): -0.338
[28]
  glycan array binding signal (z-score): -0.332
[29]
  glycan array binding signal (z-score): 4.03
[30]
  glycan array binding signal (z-score): 5.02
[31]
  glycan array binding signal (z-score): -0.264
